Screening data as filed in PubChem BioAssay.
SARS PLP yeast: blocks SARS-CoV papain-like protease in a yeast assay. S. cerevisiae expressing SARS-CoV PLpro, growth rescue. Potency, µM (series often up to 32.9 µM), actives largely listed as activators. 330,000 tested, 0.19% active; calls by dose curve; further: nearly all actives have a fitted effect of over 55% in size
RE007 growth inh: less growth of the S. pombe RE007 Vpr strain; S. pombe RE007 Vpr strain, BacTiter-Glo ATP luminescence, 24 h; Potency, µM (highest dose often 92.2 µM), actives largely listed as inhibitors; 360,000 tested, 0.21% active; AID 651644; active means well fitted falling curve with a large enough effect; inconclusive means small, poorly fitted or top-dose-only effect; inactive means no such curve, though single readings can be large or run the other way; further: nearly all actives have a fitted effect of over 50% in size
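Fission yeast strain RE007, carrying one chromosomally integrated HIV-1 vpr copy, was seeded at OD 0.01 in PMG+AL medium with 23 nL pinned compound. After 24 h at 30 °C and 99% humidity, viability was read by BacTiter-Glo luminescence.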
NS1 inh: inhibitors of influenza NS1 protein function; Potency, µM (titrated, usually from 46.1 µM); 270,000 tested, 0.4% active; AID 2326; calls by dose curve; further: actives are rising curves; nearly all actives have a fitted effect of over 50% in size
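Read-out: OD600 growth recovery of NS1-expressing budding yeast. Cells grown overnight at 30C in -URA glucose medium, washed, resuspended and diluted 1:100 in 2% galactose assay medium, pH 6.0. Same strain lacking NS1 served as positive control.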
Pf growth 48h: inhibits P. falciparum growth in the first generation, 48 h. P. falciparum luciferase growth in erythrocytes, 48 h. Potency, µM (series often up to 28.7 µM), most hits filed as inhibitors. 310,000 tested, 5.9% active
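Luminescence readout; reporter = integrated firefly luciferase in P. falciparum. RBC culture at 2% hematocrit, 0.1% parasitemia final, 37 C/5% CO2; decreased signal taken as growth inhibition.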
Pf growth 96h: P. falciparum growth inhibition at 96 hour, primary screen for plastid delayed-death inhibitors. P. falciparum luciferase reporter growth, 96 h. Potency, µM (top dose mostly 28.7 µM), hits mostly inhibitors. 320,000 tested, 6.9% active
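Infected RBCs, 2% Hct / 0.05% parasitemia final; luciferase-reporter P. falciparum; cpd 96 h, 37 C, 5% CO2; luciferase detection reagent; luminescence.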
Numbers stand for hits; – = inactive; ? = inconclusive; · = not tested or not shown; [ ] = another dose, or the depositor's remark. This is a sample that favours compounds with a hit; in the whole collection about 9.5% have one here. Unless noted, the call rests on the fitted dose curve; in most records, active means well fitted inhibition curve with a large enough effect; inconclusive means small, poorly fitted or top-dose-only effect, or another doubt; inactive means no such curve, though single readings can be large or run the other way.

SMILES | SARS PLP yeast | RE007 growth inh | NS1 inh | Pf growth 48h | Pf growth 96h
Cc1ccc(S(=O)(=O)N(C)C)cc1NC(=O)c1c(-c2c(F)cccc2Cl)noc1C | – | – | – | 12µM | ?
CC(=O)O[C@H]1C(=O)[C@@]2(C)C([C@H](OC(=O)c3ccccc3)[C@]3(O)C[C@H](OC(=O)[C@H](O)[C@@H](NC(=O)Cc4ccccc4)c4ccccc4)C(C)=C1C3(C)C)[C@]1(OC(C)=O)CO[C@@H]1C[C@@H]2O (stereo partly specified) | – | – | – | 3.7µM | 0.738µM
COc1ccc(C(=O)NC(C(=O)OCC(=O)Nc2sccc2C(N)=O)C(C)C)cc1 (stereo unspecified) | – | – | · | 12µM | –
CC1=CC(=C(C#N)C#N)C=C(C)N1Cc1ccc(Cl)cc1 | – | – | · | 2.1µM | –
O=C(CN(C(=O)Cn1nnc(-c2cccs2)n1)c1ccc2c(c1)OCCO2)NC1CCCCC1 | – | – | – | – | –
Cc1ccccc1-c1cc2nc(C)c(C)c(=O)n2[nH]1 | – | – | – | 7.4µM | –
Fc1ccc2[nH]c3c(NCc4ccccc4)ncnc3c2c1 | – | – | – | 5.86µM | 3.7µM
Oc1c(Br)cc(-c2ccccc2)cc1Br | · | – | · | · | ·
COc1ccc(NC(=O)CSc2nnc(-c3ccccc3Cl)n2Cc2ccco2)c(OC)c1 | – | – | – | ? | ·
Cc1cc(OCCn2ccnc2)ccc1C(C)C | – | – | – | – | ?
COC(=O)C1=C(c2ccc3ccccc3c2)C[C@@H]2CC[C@H]1N2C(=O)N1CCCC1 | – | – | · | 9.3µM | ?
Cc1ccc(NC(=S)NNc2ncc(C(F)(F)F)cc2Cl)c(C)c1 | – | – | – | · | ?
Cc1cc2cc(CNC(=O)c3ccco3)ccc2n1C | – | – | – | ? | ?
O=C(Nc1cccc(Br)c1)c1ccc(CN2CCc3ccccc3C2)cc1 | · | – | – | – | 9.3µM
CC1CCCC(C)N1c1ccc(S(=O)(=O)N2CCOCC2)cc1Cl (stereo unspecified) | – | – | – | – | –
CCOc1ccc(NC(=O)CN(C)C(=O)c2c(-c3c(F)cccc3Cl)noc2C)cc1OCC | – | – | · | ? | 1µM
CC(C)(C(=O)N1CCC1(C)C(=O)NS(=O)(=O)c1cccc(C#N)c1)c1ccccc1 (stereo unspecified) | · | –[18.4 µM] | · | · | ·
O=C(NCC1CCCO1)c1ccc(C(=O)NCC2CCCO2)cc1 (stereo unspecified) | – | – | – | – | 0.465µM
Cc1cc(C)c(S(=O)(=O)/N=C2/C=C(Sc3ncn[nH]3)C(=O)c3ccccc32)cc1C | – | ? | · | 1.7µM | 10µM
O=C(CNC(=S)NC(=O)c1cccc([N+](=O)[O-])c1)c1ccccc1 | – | – | – | – | 10µM
CC1CCN(CC(=O)Nc2cc(C(F)(F)F)ccc2Cl)CC1 | – | – | – | – | –
Cc1sc2nc(CN3CCOCC3)nc(N3CCN(S(=O)(=O)c4ccccc4)CC3)c2c1C | – | – | · | 9.28µM | ?
O=C(CSc1nc2ccccc2c(=O)[nH]1)Nc1ccccc1C(F)(F)F | – | – | – | – | ?
CCOC(=O)c1ccc(NC(=S)NCCCN2CCCCC2)cc1 | – | – | – | – | –
CCCC(=O)Nc1ccc2c(c1)C(=O)N(C)C[C@@H](OC)[C@H](C)CN(Cc1ccc(-c3ccccn3)cc1)[C@@H](C)CO2 | · | – | · | · | ·
SMILES | SARS PLP yeast | RE007 growth inh | NS1 inh | Pf growth 48h | Pf growth 96h
Cc1onc(-c2c(Cl)cccc2Cl)c1C(=O)Nc1nc(C(C)(C)C)cs1 | – | – | – | ? | 10µM
O=C(Nc1ccc(OCc2ccccc2)cc1)Nc1nnc([C@@H]2C[C@H](O)[C@@H](CO)O2)s1 | · | – | · | · | ·
CC(C)(C)OC(=O)N1CCC[C@H]1c1nnc(SCc2ccccc2)o1 | – | – | – | ? | 11.7µM
FC(F)(F)c1cnc(NNC(=S)Nc2ccc(Cl)cc2)c(Cl)c1 | – | – | – | ? | 7.38µM
CC(C)NC(=O)c1ccc(CSCc2ccccc2Cl)o1 | – | – | – | 1.5µM | 4.7µM
COc1ccc(OC)c(NC(=O)CSc2nnc3ccc(-c4ccccn4)nn23)c1 | – | – | · | – | –
CN(C)[C@@H]1C(=O)C(C(N)=O)=C(O)[C@]2(O)C(=O)C3=C(O)c4c(O)ccc(Cl)c4[C@H](O)[C@H]3C[C@@H]12 | · | · | · | 6.75µM | 3.38µM
O=C(O)c1ccc(CSCc2ccccc2Cl)o1 | – | – | – | – | –
COc1ccc(-c2nnc3ccc(SCC(=O)Nc4nc5ccc(C)cc5s4)nn23)cc1OC | – | – | – | 13µM | ?
CCOC(=O)c1c(-c2ccccc2)csc1NC(=O)CCN1C(=O)c2ccccc2C1=O | – | · | ? | – | 2.6µM
CCSC1(SCC)N=C(N)C2(C#N)C(c3ccc(F)cc3)C12C#N (stereo unspecified) | – | 4.47µM | – | – | ?
Cc1ccccc1COc1cccc(/C=N/NC(=O)c2nnn(-c3nonc3N)c2C)c1 | – | – | – | ? | –
Cc1ccc(NC(=O)C2c3ccccc3Oc3ccccc32)c(C)c1 | – | – | – | – | –
CCOC(=O)c1c(-c2cccs2)csc1NC(C)=O | – | – | – | – | ?
O=C(COc1ccc(Cl)cc1Br)Nc1ccncc1 | – | – | – | – | ?
CCn1c(-c2cc(-c3ccc(C)cc3)nc3ccccc23)n[nH]c1=S | – | – | · | ? | 17µM
CC(C)C(=O)Nc1ccc2nn(-c3ccccc3)nc2c1 | – | – | – | – | –[5.75 µM]
COC(=O)C1=CN(c2cccc(OCc3ccccc3)c2)C(N)=C(C#N)C1c1cccc(F)c1 (stereo unspecified) | · | – | · | · | ·
C[C@@H]1CC2C3CCC4=CC(=O)C=C[C@]4(C)[C@@]3(F)[C@@H](O)C[C@]2(C)[C@@]1(O)C(=O)COC(=O)c1cccc(S(=O)(=O)O)c1 (stereo partly specified) | · | · | · | – | –
O=C(CCN1CCN(c2ccccc2)CC1)N/N=C/c1ccc([N+](=O)[O-])o1 | – | – | · | ? | 10.4µM
Cc1ccc(C)c(OCc2nc3ccc(S(=O)(=O)Nc4c(C)n(C)n(-c5ccccc5)c4=O)cc3[nH]2)c1 | – | – | · | 11.7µM | 5.22µM
O=C(Cn1cc([N+](=O)[O-])cn1)NCCc1nc2ccccc2[nH]1 | – | – | · | – | 9.3µM
O=C(COc1ccc2ccccc2c1Br)N1CCCC1 | – | – | – | – | ?
Cc1ccccc1CN1CCNC(=O)C1CC(=O)NC1CCCCCCC1 (stereo unspecified) | – | – | – | ? | 2.62µM
CCOc1cccc(C(=O)Nc2ccc(N(CC)CC)cc2)c1 | – | – | – | – | ?
O=C(Cc1nc2ccccc2[nH]c1=O)c1ccccc1 | – | – | · | – | –
O=C1NC[C@@H](CCCCN2C[C@H](Cc3ccc(O)cc3)N(Cc3ccccc3)C(=O)C2=O)N(Cc2ccccc2)C1=O | · | – | · | · | ·
Cn1c(=O)c(=O)n(C)c2cc(S(=O)(=O)N3CCCC3C(=O)NCc3cccnc3)ccc21 (stereo unspecified) | – | – | – | – | –
